From PMC4242493, “Sequence specificity incompletely defines the genome-wide occupancy of Myc”
In all, about 33,000 sequences were measured (“normalized occupancy”: median about 0.075, highest 2% from about 0.095 on). The list comes from a sample in which the highest values are over-represented; it also holds similar and randomly drawn sequences.

Target: MaxL homodimer (Homo sapiens, UniProt P61244 1-160)
Assay: universal protein-binding microarray (PBM); PBS-based mixture, 10 nM His-tagged protein dimer, 2% milk, 200 ng/uL BSA, 50 ng/uL salmon testes DNA, 0.02% TX-100; detection with Alexa 488 anti-His antibody;; high values mean tight binding
Settings: protein: recombinant; tags: C-terminal His-tag (pET21a); chain copies: 2; dsDNA, one strand shown
How it was run: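 Agilent 4 x 44 K arrays carrying the 'all 10-mer' universal design were incubated with His-tagged protein dimer at 10 nM. Protein that bound was tagged using fluorophore-conjugated anti-His antibody at 10 ng/μL, and a GenePix 4400A scanned the arrays to give an intensity for every 8-mer. Each binding occupancy value expresses an intensity relative to the top-ranked intensity.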

Sequence of MaxL homodimer (P61244 whole entry): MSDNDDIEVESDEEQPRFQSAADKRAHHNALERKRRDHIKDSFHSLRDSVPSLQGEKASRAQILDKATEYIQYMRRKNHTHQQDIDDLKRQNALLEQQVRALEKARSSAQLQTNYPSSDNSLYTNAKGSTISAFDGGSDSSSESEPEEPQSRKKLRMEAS

| Sequence | binding signal [normalized occupancy] |
| --- | --- |
| ACGTGGAT | 0.104 |
| GTGCGTGA | 0.0887 |
| AACACGCA | 0.0915 |
| ATGCATCC | 0.0863 |
| TACGTGGA | 0.0878 |
| AATGTCAA | 0.0742 |
| CTATTAAC | 0.0779 |
| AGCACGTC | 0.081 |
| CATACGCG | 0.0762 |
| AGGGAGCG | 0.0763 |
| ACGCCATA | 0.0812 |
| GACAAGAA | 0.0761 |
| AATATGGG | 0.0882 |
| AAAGAGCA | 0.0761 |
| ATTCATGC | 0.0905 |
| AACATGAG | 0.0999 |
| CCGTGTCG | 0.075 |
| CATTATTA | 0.0832 |
| CCATGCTC | 0.0989 |
| GTTAACCA | 0.0793 |
| GATGCCCA | 0.0798 |
| AATGCACG | 0.0974 |
| CTCGTGCC | 0.0909 |
| AGGGGTCG | 0.0779 |
| AGATGCAC | 0.0867 |

| Sequence | binding signal [normalized occupancy] |
| --- | --- |
| CGTGTGGA | 0.0865 |
| CGACGCGA | 0.0735 |
| AGGCGAGG | 0.0752 |
| CATGGCTA | 0.0864 |
| GACGTTAC | 0.0746 |
| CACAAGAG | 0.0792 |
| AACATGGA | 0.0836 |
| CACGCTTC | 0.098 |
| GGGTGTTA | 0.0779 |
| GTGCATGA | 0.0961 |
| CAAACGTC | 0.0739 |
| CCACGGGA | 0.0794 |
| TTAGTAAA | 0.0726 |
| CATGTACG | 0.0957 |
| ACACGCCT | 0.0971 |
| ATAGCGTA | 0.0819 |
| ACCACATA | 0.0854 |
| GATGCGTA | 0.0807 |
| CAGATAAA | 0.078 |
| ACGTGAAT | 0.0824 |
| CACCCACA | 0.0789 |
| CTCAACCC | 0.072 |
| GTAGTTGA | 0.0738 |
| ACCGTGAT | 0.0871 |
| AGTCAGCG | 0.0777 |

| Sequence | binding signal [normalized occupancy] |
| --- | --- |
| AGATGTGC | 0.0825 |
| CCACGCTA | 0.0973 |
| GAAATAGC | 0.0789 |
| CTCTCCAC | 0.0859 |
| CATGTGGC | 0.165 |
| AACGCTTA | 0.0733 |
| ACATATGC | 0.0976 |
| CTATGCAG | 0.0757 |
| CATAATTA | 0.0816 |
| CATGAGGA | 0.106 |
| CCAATTCG | 0.0738 |
| ATTCATAA | 0.0836 |
| AGTTTTTG | 0.0729 |
| AGGTGTAC | 0.0803 |
| AGGTTCTA | 0.0755 |
| GACGGTCA | 0.0718 |
| AACCACAA | 0.0762 |
| ATCGTGGA | 0.084 |
| CCCACGGC | 0.0782 |
| CACGTGCC | 0.521 |
| TACGAACA | 0.0754 |
| AATCTAAC | 0.0749 |
| AACATCGC | 0.0768 |
| AATGTGTG | 0.0963 |
| GGACCGAC | 0.0727 |

| Sequence | binding signal [normalized occupancy] |
| --- | --- |
| ATAAGAGG | 0.073 |
| ACACGCCA | 0.0895 |
| GCATCACA | 0.0871 |
| CCACCTGA | 0.099 |
| AGCACATA | 0.0807 |
| ATACGCGC | 0.0771 |
| GCTCCTAA | 0.0767 |
| CCACGACG | 0.0811 |
| ATGCACGC | 0.111 |
| AAATGGGG | 0.0777 |
| CCGTGGTC | 0.074 |
| ACACTGAC | 0.0742 |
| AAGGTTTA | 0.0757 |
| ATCATGCC | 0.0958 |
| ACGTGACA | 0.108 |
| ATAGCGTG | 0.104 |
| AGGTGTAT | 0.0924 |
| CTATGGCA | 0.0779 |
| AGGCTCAT | 0.0751 |
| ACGTGCCT | 0.0959 |
| ACCATGAT | 0.084 |
| AACACGTC | 0.0786 |
| GGAATAAA | 0.0741 |
| AATTTGGG | 0.0765 |
| CTAATATA | 0.0824 |

| Sequence | binding signal [normalized occupancy] |
| --- | --- |
| AACGTGAG | 0.0854 |
| ACGTGATA | 0.11 |
| CGGGTGCA | 0.0755 |
| AATCGTAC | 0.0751 |
| ACCCACGT | 0.0984 |
| GGAGAAGA | 0.0765 |
| ACGCACTA | 0.0766 |
| CACATGAC | 0.129 |
| CATGCTTA | 0.104 |
| AACGTGGA | 0.115 |
| GCGTGATA | 0.1 |
| TCACTTAA | 0.078 |
| GCACGCCA | 0.0859 |
| AATGTGGA | 0.0903 |
| GCGCGTGA | 0.106 |
| ACGCATGC | 0.124 |
| CTATTGTC | 0.079 |
| CACTTCAG | 0.0728 |
| CCCGTGCA | 0.0874 |
| TAGGACTA | 0.0732 |
| GATGCTCC | 0.0753 |
| GACGTGAC | 0.0813 |
| AACGGTTG | 0.0768 |
| TGCATGAA | 0.0821 |
| ACATGCAG | 0.097 |

| Sequence | binding signal [normalized occupancy] |
| --- | --- |
| TCACACGA | 0.0859 |
| CCATGCCG | 0.1 |
| AAAGCGTG | 0.11 |
| AAGAATTG | 0.0747 |
| AGGCGTGG | 0.098 |
| ACTCATGA | 0.0903 |
| TAAATAAA | 0.0766 |
| ATAAGTAA | 0.0793 |
| GGATTTGA | 0.0761 |
| AATGTTCC | 0.0722 |
| ACATAAGA | 0.0789 |
| ACGCTGTG | 0.0735 |
| CCATATCG | 0.083 |
| GCATGGCC | 0.0963 |
| AAACATGA | 0.0907 |
| AGCGTTAC | 0.0823 |
| ATTAGCGG | 0.0719 |
| GATGTGAA | 0.0819 |
| ACAAATTG | 0.0753 |
| ATAGATGC | 0.075 |
| CGGCGTGC | 0.0923 |
| CGCCACGA | 0.0799 |
| ATACACGC | 0.102 |
| CCACGCAA | 0.0865 |
| ATCGCGTC | 0.0719 |

| Sequence | binding signal [normalized occupancy] |
| --- | --- |
| AACCACGA | 0.0902 |
| CCCTCCTC | 0.0734 |
| CGTGTTAA | 0.0819 |
| GGTACCCA | 0.0727 |
| CCATATAG | 0.087 |
| ATTGAAAT | 0.0772 |
| ACCCCGTG | 0.108 |
| GTTTACCA | 0.0757 |
| ACGGCGTC | 0.0722 |
| CACAGCAA | 0.0762 |
| ATGCCACG | 0.101 |
| CCACCTGG | 0.105 |
| CAAATGCG | 0.0791 |
| GGGTGCTA | 0.0789 |
| TGTAACAA | 0.0771 |
| CGCCCATC | 0.0733 |
| CCCATGCA | 0.0973 |
| ATGGCACA | 0.0786 |
| AATATGAC | 0.0855 |
| AGTACTAA | 0.0769 |
| CATGCTAG | 0.106 |
| GCGACGCA | 0.0736 |
